Values joined by “and” are separate entries in the source; they are usually repeats but may differ in a detail not shown here. Equal entries are not always repeated. This is part of a sample that, as a whole, favours compounds with a hit. Of some 83,000 tested, about 20% had one in any assay.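 For each line, cells grew in 96-well plates with the test compound present at a single concentration for 48 hours.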
Legend:
Test in all cases: NCI-60 one-dose screen, 48 h (100 = growth as untreated, 0 = no growth, -100 = all killed)
Conditions in all cases: 10 µM unless noted; active = growth percent below 10; inactive = the rest
NCI-H23 lung = system: NCI-H23 lung
NCI-H226 lung = system: NCI-H226 lung
NCI-H322M lung = system: NCI-H322M lung
HOP-62 NSCLC = system: HOP-62 NSCLC
NCI-H460 lung = system: NCI-H460 lung
HOP-92 NSCLC = system: HOP-92 NSCLC
NCI-H522 lung = system: NCI-H522 lung
A549/ATCC NSCLC = system: A549/ATCC NSCLC
786-0 renal = system: 786-0 renal
COLO 205 colon = system: COLO 205 colon
DU-145 prostate = system: DU-145 prostate
K-562 leukemia = system: K-562 leukemia
MALME-3M melanoma = system: MALME-3M melanoma
MDA-MB-231 breast = system: MDA-MB-231 breast
RXF 393 renal = system: RXF 393 renal
SF-268 CNS = system: SF-268 CNS
SF-295 CNS = system: SF-295 CNS
SF-539 CNS = system: SF-539 CNS
UACC-257 melanoma = system: UACC-257 melanoma
M14 melanoma = system: M14 melanoma

Measured: growth

CN(C)CC(CN(C)C)C(O)c1ccccc1 (stereo not given)
inactive: NCI-H23 lung 106% | NCI-H226 lung 96.6% | NCI-H322M lung 103% | HOP-62 NSCLC 91.4% | NCI-H460 lung 112% | HOP-92 NSCLC 97.9% | NCI-H522 lung 76.4% | A549/ATCC NSCLC 91.5% | 786-0 renal 96.6% | COLO 205 colon 110% | DU-145 prostate 110% | K-562 leukemia 94.5% | MALME-3M melanoma 105% | MDA-MB-231 breast 114% | RXF 393 renal 110% | SF-268 CNS 99% | SF-295 CNS 96.9% | SF-539 CNS 90.7% | UACC-257 melanoma 102% | M14 melanoma 96.4%

COc1ccc(CCn2cnn3c(=O)c4ccccc4nc3c2=O)cc1OC
inactive: NCI-H23 lung 97.6% and 114% | NCI-H226 lung 94.7% and 97% | NCI-H322M lung 103% and 110% | HOP-62 NSCLC 112% and 104% | NCI-H460 lung 105% and 118% | HOP-92 NSCLC 93.6% and 88.7% | NCI-H522 lung 112% and 97.6% | A549/ATCC NSCLC 104% and 106% | 786-0 renal 95.2% and 108% | COLO 205 colon 104% and 117% | DU-145 prostate 98.2% and 117% | K-562 leukemia 99.9% and 102% | MALME-3M melanoma 114% | MDA-MB-231 breast 110% and 101% | RXF 393 renal 103% and 115% | SF-268 CNS 93.8% and 108% | SF-295 CNS 111% | SF-539 CNS 101% and 97.4% | UACC-257 melanoma 101% and 112% | M14 melanoma 94% and 106%

O=C1C(=O)c2ccccc2C(O)=C1CC=C(Cl)Cl
inactive: NCI-H23 lung 67.6% and 71.5% | NCI-H226 lung 73.4% and 63.5% | NCI-H322M lung 75.8% and 58% | HOP-62 NSCLC 50.9% and 61.3% | NCI-H460 lung 17.1% and 17.9% | HOP-92 NSCLC 36.4% and 87.3% | NCI-H522 lung 43.7% and 42.1% | A549/ATCC NSCLC 56% and 44.5% | 786-0 renal 39.5% and 60% | COLO 205 colon 57.1% and 57.7% | DU-145 prostate 68% and 63.4% | K-562 leukemia 31% and 33% | MALME-3M melanoma 68.5% and 69.2% | MDA-MB-231 breast 72.8% and 71.8% | RXF 393 renal 51.8% and 71.7% | SF-268 CNS 45.2% and 53.9% | SF-295 CNS 38.5% and 14.4% | SF-539 CNS 44.7% and 55.6% | UACC-257 melanoma 43.2% and 74.3% | M14 melanoma 57.3% and 69%

Nc1c(Cl)cc2c(c1Br)C(=O)c1ccccc1C2=O
inactive: NCI-H23 lung 88.2% | NCI-H226 lung 99.5% | NCI-H322M lung 96% | HOP-62 NSCLC 101% | NCI-H460 lung 110% | HOP-92 NSCLC 125% | NCI-H522 lung 91.7% | A549/ATCC NSCLC 98.1% | 786-0 renal 105% | COLO 205 colon 104% | DU-145 prostate 121% | K-562 leukemia 83.5% | MALME-3M melanoma 132% | MDA-MB-231 breast 83.3% | RXF 393 renal 110% | SF-268 CNS 108% | SF-295 CNS 104% | SF-539 CNS 84.6% | UACC-257 melanoma 108% | M14 melanoma 108%

Cc1cc(O)c(C(C)C)cc1N=O
inactive: NCI-H23 lung 95.4% and 111% | NCI-H226 lung 99.6% and 108% | NCI-H322M lung 115% and 104% | HOP-62 NSCLC 103% and 99.4% | NCI-H460 lung 115% | HOP-92 NSCLC 79.7% | NCI-H522 lung 93.8% and 74.7% | A549/ATCC NSCLC 106% and 99.9% | 786-0 renal 98.6% and 103% | COLO 205 colon 106% and 112% | DU-145 prostate 108% and 104% | K-562 leukemia 99.6% | MALME-3M melanoma 113% and 108% | MDA-MB-231 breast 83.3% and 100% | RXF 393 renal 112% and 113% | SF-268 CNS 99.7% and 96.1% | SF-295 CNS 98.8% and 121% | SF-539 CNS 98.7% and 101% | UACC-257 melanoma 103% and 97.1% | M14 melanoma 104%

Reference: PubChem BioAssay (NCI)
